In assay [1] the test system is Plasmodium falciparum Sir2 (PF13_0152, Sir2A). Put plainly: pfSir2 binders on small-molecule microarrays, primary screen, biochemical, small-molecule microarray, 635 nm fluorescence (AID 1098).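 Also: score merges spot fluorescence intensity with its signal-to-noise ratio.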 The following applies: small-molecule microarray binding, fluorescence 635 nm; higher = more signal.
The nature of assay [2]: small-molecule microarray binders of probe aDKK1, primary screen, biochemical, biotinylated probe, 635/667 nm fluorescence (AID 1099).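 Also: score merges 667nm spot fluorescence with signal to noise across triplicate slides.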 The settings on record: higher = more signal.
A short description of assay [3]: small-molecule microarray binders of probe aCHRDL2, primary screen, biochemical, biotinylated probe, 635/667 nm fluorescence (AID 1100). The following applies: higher = more signal.
A short description of assay [4]: splicing luciferase reporter signal modulators, primary screen, spliceosome inhibition project, cell-based, HEK293, splice +/- reporter (AID 1101).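 Also: HEK293 cells carrying a splicing-competent luciferase reporter gene; test concentration not given here.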 The settings on record: luminescence, 24 h, higher = more signal, called active from +8 up or from −8 down. On the technique in general: In a reporter assay the amount or activity of a reporter protein is the signal.
The target in assay [5] is Fibroblast growth factor 10 (Homo sapiens) (UniProt O15520). Put plainly: FGF10 binders on small-molecule microarrays, primary screen, biochemical, small-molecule microarray, 635 nm fluorescence (AID 1102). The following applies: FGF10 binding, fluorescence 635 nm, higher = more signal.
Chain of Fibroblast growth factor 10 (Homo sapiens) (O15520 whole entry, looked up): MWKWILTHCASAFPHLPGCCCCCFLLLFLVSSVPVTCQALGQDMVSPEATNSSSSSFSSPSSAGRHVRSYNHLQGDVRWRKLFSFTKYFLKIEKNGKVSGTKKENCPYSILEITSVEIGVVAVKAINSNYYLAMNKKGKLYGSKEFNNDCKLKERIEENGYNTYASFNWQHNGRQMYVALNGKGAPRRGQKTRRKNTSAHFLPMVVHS
For assay [6], the system named is glycogen synthase kinase-3 (GSK3A per assay name; protocol says GSK3B). Put plainly: GSK3 binders on small-molecule microarrays, primary screen, biochemical, small-molecule microarray, 635 nm fluorescence, GSK3A (AID 1103). Also: the record names both GSK3A and GSK3B. The settings on record: small-molecule microarray binding, fluorescence 635 nm; higher = more signal.
In assay [7] the target is Epidermal growth factor receptor (Homo sapiens) (UniProt P00533). The experiment in a line: EGFR binders on small-molecule microarrays, primary screen, biochemical, small-molecule microarray, 635 nm fluorescence (AID 1104).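 Also: score merges 667 nm emission intensity with spot signal to noise over triplicate slides.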 The settings on record: EGFR binding, higher = more signal.
Chain of Epidermal growth factor receptor (Homo sapiens) (P00533 whole entry, looked up): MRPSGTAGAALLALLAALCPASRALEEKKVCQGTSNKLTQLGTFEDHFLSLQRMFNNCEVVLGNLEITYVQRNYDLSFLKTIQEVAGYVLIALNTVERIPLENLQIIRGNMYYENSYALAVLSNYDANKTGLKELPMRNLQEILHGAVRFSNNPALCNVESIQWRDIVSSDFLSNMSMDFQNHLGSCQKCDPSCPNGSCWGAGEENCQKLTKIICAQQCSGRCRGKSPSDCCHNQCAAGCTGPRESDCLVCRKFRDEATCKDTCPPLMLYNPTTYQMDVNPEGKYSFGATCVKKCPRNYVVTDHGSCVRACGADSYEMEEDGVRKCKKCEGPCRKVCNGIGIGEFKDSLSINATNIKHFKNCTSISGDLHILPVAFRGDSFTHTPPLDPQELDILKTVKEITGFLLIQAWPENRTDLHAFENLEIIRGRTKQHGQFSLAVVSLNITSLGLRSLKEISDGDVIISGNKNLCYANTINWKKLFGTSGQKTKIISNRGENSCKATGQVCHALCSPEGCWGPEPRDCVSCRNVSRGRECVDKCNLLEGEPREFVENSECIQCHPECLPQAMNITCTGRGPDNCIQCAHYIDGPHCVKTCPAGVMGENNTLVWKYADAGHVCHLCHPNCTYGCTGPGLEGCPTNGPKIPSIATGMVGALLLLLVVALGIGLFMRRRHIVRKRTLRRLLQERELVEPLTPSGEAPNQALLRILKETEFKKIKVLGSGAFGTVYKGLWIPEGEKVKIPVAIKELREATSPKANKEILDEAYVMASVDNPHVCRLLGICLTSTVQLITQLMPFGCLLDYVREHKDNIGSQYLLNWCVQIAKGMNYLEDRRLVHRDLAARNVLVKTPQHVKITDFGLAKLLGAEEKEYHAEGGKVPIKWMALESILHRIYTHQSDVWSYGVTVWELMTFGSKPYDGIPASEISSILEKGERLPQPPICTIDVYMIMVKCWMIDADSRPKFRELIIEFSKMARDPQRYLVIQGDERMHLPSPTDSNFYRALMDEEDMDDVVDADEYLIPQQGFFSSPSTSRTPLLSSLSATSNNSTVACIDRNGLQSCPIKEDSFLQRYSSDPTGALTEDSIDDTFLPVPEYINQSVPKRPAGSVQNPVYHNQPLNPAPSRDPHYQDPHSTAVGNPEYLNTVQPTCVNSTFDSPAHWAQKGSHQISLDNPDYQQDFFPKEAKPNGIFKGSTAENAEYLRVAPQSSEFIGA
In assay [8] the target is Follistatin-related protein 3 (Homo sapiens) (UniProt O95633). The experiment in a line: FSTL3 binders on small-molecule microarrays, primary screen, biochemical, small-molecule microarray, 635 nm fluorescence (AID 1105).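 Also: score merges emission near 667 nm and signal to noise per printed spot across three slides.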 The settings on record: FSTL3 binding, higher = more signal.
Chain of Follistatin-related protein 3 (Homo sapiens) (O95633 whole entry, looked up): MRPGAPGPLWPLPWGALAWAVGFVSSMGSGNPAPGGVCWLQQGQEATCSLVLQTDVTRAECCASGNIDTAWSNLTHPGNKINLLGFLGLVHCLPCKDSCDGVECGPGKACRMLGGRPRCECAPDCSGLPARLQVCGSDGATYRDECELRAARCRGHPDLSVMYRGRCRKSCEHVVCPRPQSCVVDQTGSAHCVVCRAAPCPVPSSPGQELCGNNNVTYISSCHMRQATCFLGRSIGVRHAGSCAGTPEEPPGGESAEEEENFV
Assay [9] has as its target Dickkopf-related protein 1 (Homo sapiens) (UniProt O94907). Put plainly: DKK1 binders on small-molecule microarrays, primary screen, biochemical, small-molecule microarray, 635 nm fluorescence scan (AID 1106).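 Also: score merges emission near 667 nm with signal to noise over three replicate slides.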 The following applies: DKK1 binding, higher = more signal.
In assay [10] the test system is Inhibin beta A chain (activin A). The experiment in a line: INHBA (activin A) binders on microarrays, primary screen, biochemical, small-molecule microarray, 635 nm fluorescence scan (AID 1107).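 Also: mouse activin A protein probed at 4.33 µg/mL on printed slides; score merges bound-protein fluorescence near 667 nm with spot signal-to-noise.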 The following applies: small-molecule microarray binding, higher = more signal.
For assay [11], the system named is Human papillomavirus type 1a protein E7 (residues 44-93). The experiment in a line: HPV1a E7 fragment binders on microarrays, primary screen, biochemical, small-molecule microarray, residues 44-93, 635 nm fluorescence (AID 1108).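 Also: E7 fragment applied at 1 µg/mL in TBST for 1 h at 4 C; score combines spot fluorescence with its signal to noise ratio.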 The settings on record: small-molecule microarray binding, fluorescence 635 nm; higher = more signal.
Assay [12] in a line: modulators of HCV replicon luciferase signal, primary screen, HCV replication inhibitor project, Huh7 cells, luciferase reporter (AID 1109).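 Also: huh7 hepatoma cells harbouring a luciferase neomycin HCV replicon reporter; luciferase luminescence as measure of HCV replicon replication; test concentration not given here.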 The settings on record: 48 h, higher = more signal.
The target of assay [13] is Left-right determination factor 2 (Homo sapiens) (UniProt O00292). Put plainly: LEFTY2 binders on small-molecule microarrays, primary screen, biochemical, small-molecule microarray, 635 nm fluorescence scan (AID 1110). The following applies: LEFTY2 binding, higher = more signal.
Chain of Left-right determination factor 2 (Homo sapiens) (O00292 whole entry, looked up): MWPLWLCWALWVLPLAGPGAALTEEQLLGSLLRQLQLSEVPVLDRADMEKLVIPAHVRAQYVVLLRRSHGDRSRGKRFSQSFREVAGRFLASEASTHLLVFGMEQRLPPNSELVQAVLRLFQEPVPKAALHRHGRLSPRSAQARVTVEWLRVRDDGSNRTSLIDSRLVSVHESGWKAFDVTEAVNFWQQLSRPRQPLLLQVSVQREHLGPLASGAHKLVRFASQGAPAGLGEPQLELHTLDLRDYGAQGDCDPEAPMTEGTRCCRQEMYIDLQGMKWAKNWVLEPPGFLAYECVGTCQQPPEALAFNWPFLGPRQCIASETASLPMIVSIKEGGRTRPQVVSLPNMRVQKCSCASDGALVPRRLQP
For assay [14], the target named is Calmodulin-1 (Homo sapiens) (UniProt P0DP23). The experiment in a line: CALM1 binders on microarrays, EGTA buffer, profiling panel, biochemical, small-molecule microarray, Cy5-labelled CALM1 (AID 1111).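 Also: labelled calmodulin applied in Tris saline Tween buffer holding calcium plus EGTA and DTT.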 The following applies: Cy5-CALM1 binding fluorescence, higher = more signal.
Assay [15] shares this target. The experiment in a line: calcium-bound CALM1 binders on microarrays, profiling panel, artefact control for SMM control-protein annotation, biochemical, small-molecule microarray, Cy5-labelled CALM1, plus calcium (AID 1112).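 Also: score merges spot fluorescence with signal to noise from triplicate slides.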 The following applies: Cy5-CALM1 binding fluorescence, higher = more signal.
The nature of assay [16]: small-molecule microarray binders of probe aWnt5a, primary screen, biochemical, biotinylated probe, 635/667 nm fluorescence (AID 1113).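 Also: score merges 667 nm fluorescence intensity with signal-to-noise per printed feature.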 The settings on record: higher = more signal.
A short description of assay [17]: small-molecule microarray binders of probe aShh, primary screen, biochemical, biotinylated probe, 635/667 nm fluorescence (AID 1114).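 Also: probe is biotin-labelled aShh protein from a stem cell growth factor screen; measures binding of labelled protein to compounds printed on the slide; score merges feature fluorescence at 667 nm with signal-to-noise.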 The following applies: higher = more signal.
The nature of assay [18]: small-molecule microarray binders of probe aNog, primary screen, biochemical, biotinylated probe, 635/667 nm fluorescence (AID 1115).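 Also: probe is biotinylated aNog protein used at 0.15 µg/mL for 1 h at 4 C; z-score combines 667 nm fluorescence of each spot with its signal to noise.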 The following applies: higher = more signal.
For assay [19], the target named is Torsin-1A-interacting protein 1 (Homo sapiens) (UniProt Q5JTV8). Put plainly: LAP1 binders from COS7 cell lysate, primary screen, small-molecule microarray, 635/667 nm fluorescence (AID 1116). The settings on record: COS7-hLAP1 lysate binding, 635 nm fluorescence, higher = more signal.
Chain of Torsin-1A-interacting protein 1 (Homo sapiens) (Q5JTV8 whole entry, looked up): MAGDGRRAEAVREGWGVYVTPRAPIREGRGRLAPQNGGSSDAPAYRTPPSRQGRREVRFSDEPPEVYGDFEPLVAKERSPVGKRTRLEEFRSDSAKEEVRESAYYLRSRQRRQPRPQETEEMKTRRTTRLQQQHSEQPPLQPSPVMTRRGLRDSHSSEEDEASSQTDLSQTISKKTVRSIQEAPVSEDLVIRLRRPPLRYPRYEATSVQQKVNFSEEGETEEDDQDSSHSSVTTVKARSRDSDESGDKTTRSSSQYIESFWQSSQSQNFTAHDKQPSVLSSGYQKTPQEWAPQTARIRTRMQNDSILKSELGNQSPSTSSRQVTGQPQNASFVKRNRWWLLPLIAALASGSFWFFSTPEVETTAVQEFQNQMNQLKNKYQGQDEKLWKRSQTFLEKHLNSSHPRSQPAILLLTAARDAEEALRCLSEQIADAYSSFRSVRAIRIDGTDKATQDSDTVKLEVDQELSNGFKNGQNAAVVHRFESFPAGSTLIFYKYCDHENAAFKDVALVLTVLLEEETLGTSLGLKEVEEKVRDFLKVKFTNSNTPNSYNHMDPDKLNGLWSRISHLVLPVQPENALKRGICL
Assay [20] addresses Alpha-bungarotoxin (Bungarus multicinctus) (UniProt P60615). Put plainly: alpha-bungarotoxin binders on microarray, profiling panel, artefact control for SMM control protein annotation, biochemical, small-molecule microarray, Alexa647 label, 635/667 nm fluorescence (AID 1117). The following applies: alpha-BTX-A647 binding fluorescence, higher = more signal.

SMILES strings stand for the structures. The source made the active and inactive calls.

Chain of Dickkopf-related protein 1 (Homo sapiens) (O94907 whole entry, looked up): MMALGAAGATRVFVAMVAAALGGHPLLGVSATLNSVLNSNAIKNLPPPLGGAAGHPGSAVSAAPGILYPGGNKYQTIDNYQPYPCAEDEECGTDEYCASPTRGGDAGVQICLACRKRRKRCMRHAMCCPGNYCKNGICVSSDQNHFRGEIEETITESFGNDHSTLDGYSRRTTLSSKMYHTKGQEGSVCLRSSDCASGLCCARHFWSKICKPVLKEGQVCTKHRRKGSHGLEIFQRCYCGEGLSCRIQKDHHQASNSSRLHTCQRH
Chain of Alpha-bungarotoxin (Bungarus multicinctus) (P60615 whole entry, looked up): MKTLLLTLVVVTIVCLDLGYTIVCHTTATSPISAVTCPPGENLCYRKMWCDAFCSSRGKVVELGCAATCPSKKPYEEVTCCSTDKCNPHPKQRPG

For `CCN(CC)c1ccc(N2CC=CC34O[C@@H]5C=CCOC(=O)[C@@H]5[C@H]3C(=O)N(CCCCCCO)[C@@H]4C2=O)cc1` (stereo not given in full), the composite z-score in assay [1] was 1.85; in [2] it was -0.131; in assay [3], 0.844; in [5] it was -0.655; in assay [6] it was -0.559; in assay [7], -0.366. The composite z-score in assay [8] is -0.406; in assay [9], -0.863; in assay [10] it was 1.17; in assay [11] it was 1.01; in [13], -0.699; in [14], -0.333. Besides, the composite z-score in assay [15] is 0.48; in assay [16], -0.152; in assay [17] it was -0.0035; in [18] it was -0.248; in assay [19] it was 2.01; in assay [20] it was -0.226. The z-score in assay [4] is -0.93 (inactive); in assay [12], -1.4.
With `O=C1NC(=O)C2C1C=CC(C(O)c1ccc(I)cc1)N2Nc1ccccn1` (stereo not given), the composite z-score in [1] was 1.33; in assay [2] it was 0.0824; in [3], 0.464; in assay [5], -0.0548; in assay [6] it was -0.269; in assay [7], 0.268. In addition, the composite z-score in assay [8] is -0.0861; in assay [9], 0.153; in [10] it was 1.14; in assay [11] it was -0.409; in assay [13], 0.379; in assay [14] it was 0.532. Also, the composite z-score is 0.267 in [15]; 0.0136 in assay [16]; 0.282 in assay [17]; 0.0403 in [18]; -0.593 in assay [19]; 0.636 in assay [20]. In addition, the z-score is 1.04 (inactive) in assay [4] and -0.533 in assay [12].
Take `COC(=O)c1c2oc(c1C(=O)OC)C(=O)N[C@@H](C(C)C)Cn1cc(nn1)C1(CCCCC1)NC(=O)N[C@H](CO)CC2`: the composite z-score was 1.68 in assay [1]; -0.324 in assay [2]; -0.288 in assay [3]; 0.408 in assay [5]; 0.0356 in [6]; -0.375 in assay [7]. Further, the composite z-score in assay [8] is -0.0824; in assay [9] it was 0.145; in assay [10] it was -0.462; in assay [11] it was 0.218; in assay [13] it was -0.05; in assay [14], -0.346. The composite z-score in [15] is -0.403; in assay [16], -0.0269; in assay [17] it was -0.0769; in assay [18], 0.621; in [19] it was 0.764; in assay [20], -0.216. Also, the z-score in [4] was 0.343 (inactive); in [12], 1.48.
As for `C=C(C)[C@@H]1CC=C(C(O)C2C=CC3C(=O)NC(=O)C3N2Nc2ccc(Cl)cc2Cl)CC1` (stereo not given in full), the composite z-score worked out at 0.576 in assay [1]; 0.802 in assay [2]; 1.3 in assay [3]; 0.276 in assay [5]; 0.289 in assay [6]; 0.433 in assay [7]. The composite z-score was 1.06 in [8]; 0.414 in assay [9]; 1.66 in assay [10]; 0.762 in assay [11]; 0.216 in assay [13]; 2.19 in assay [14]. The composite z-score in assay [15] was 1.21; in assay [16], 0.0328; in assay [17] it was -0.0271; in [18], 1.61; in [19], 0.584; in assay [20], 2.26. The z-score in assay [4] was 0.172 (inactive); in assay [12], -0.537.
Regarding `NC(=O)[C@@]1(Cc2ccccc2)N=C(c2ccc(OCCCO)cc2)O[C@H]1c1ccccc1`, the composite z-score in [1] is 0.363; in assay [2] it was 0.963; in [3] it was 1.22; in assay [5], 1.15; in [6], -0.327; in assay [7], 0.0149. Moreover, the composite z-score in assay [8] was -0.68; in assay [9], -0.348; in [10], 0.87; in [11], -1.02; in assay [13], -0.949; in assay [14], 1.19. Further, the composite z-score in [15] was 1.2; in assay [16], -0.11; in assay [17], 0.629; in assay [18], 1.06; in [19] it was 3.1; in assay [20] it was -0.387. Further, the z-score is -1.26 (inactive) in assay [4] and -0.605 in [12].
With `C=CCC(OC(C)=O)[C@@H]1[C@@H](N(Cc2ccc(-c3ccccc3)cc2)C(=O)Cc2ccc(F)cc2)c2cc(OCCCO)ccc2N1C(=O)c1ccc2ccccc2c1` (stereo not given in full), the composite z-score in assay [1] was -0.352; in assay [2], -0.0183; in assay [3], 0.345; in assay [5], 0.0036; in assay [6] it was 0.0557; in [7] it was 0.0144. For the same compound, the composite z-score in assay [8] was 0.268; in assay [9], -0.4; in [10], 1.18; in assay [11] it was 0.0163; in [13] it was -0.0251; in [14], -0.0052. Further, the composite z-score in assay [15] was 0.28; in [16] it was -0.141; in [17] it was -0.221; in [18], -0.0632; in assay [19] it was 0.402; in [20] it was -0.0517. Moreover, the z-score is -0.519 (inactive) in assay [4] and -0.381 in assay [12].
